# How the values were obtained:
# Experiment in all cases: DAPPL (digital affinity profiling via proximity ligation, sequencing); 10 mM Tris-HCl pH 7.5, 50 mM NaCl, 1 mM DTT, 4% glycerol, room temperature, 30 min; GST-TFs on glutathione beads, 16-mer random dsDNA library, 0.1% formaldehyde crosslink after washing; high values mean tight binding
# FLI1 = molecular target: T1, FLI1 (Homo sapiens, UniProt Q01543 1-452); conditions: protein: recombinant; tags: N-terminal GST; dsDNA, one strand shown
# T1 sequence: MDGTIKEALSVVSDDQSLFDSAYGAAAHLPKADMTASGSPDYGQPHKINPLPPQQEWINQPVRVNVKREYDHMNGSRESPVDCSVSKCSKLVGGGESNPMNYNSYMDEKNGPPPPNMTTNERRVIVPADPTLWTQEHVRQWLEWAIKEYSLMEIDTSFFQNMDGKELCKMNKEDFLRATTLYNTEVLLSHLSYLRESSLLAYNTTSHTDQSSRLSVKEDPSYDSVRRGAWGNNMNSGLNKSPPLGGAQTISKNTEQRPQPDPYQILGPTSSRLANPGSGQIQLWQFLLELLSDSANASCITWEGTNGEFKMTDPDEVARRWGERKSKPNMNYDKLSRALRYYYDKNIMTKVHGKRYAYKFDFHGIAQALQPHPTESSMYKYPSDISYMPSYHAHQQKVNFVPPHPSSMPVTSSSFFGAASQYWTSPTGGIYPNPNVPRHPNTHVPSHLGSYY
# Summary of the method: (§1)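 Binding signal is defined as a hexamer's read frequency for one factor over its frequency for the tag-only sample. To obtain reads, GST-fused human transcription factors were expressed in yeast, captured on glutathione beads, barcoded with DNA and pooled with that sample. Pools met 200 nmole of a 16-mer random double-stranded DNA library in Tris/NaCl/DTT/glycerol buffer for 30 min at room temperature before washing, 0.1% formaldehyde crosslinking, proximity ligation (BsaI/T4 ligase, 1 h, 37 °C), PCR and Illumina NextSeq500 sequencing.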
# ELK1 = molecular target: T2, ELK1 (Homo sapiens, UniProt P19419 1-428); conditions: protein: recombinant; tags: N-terminal GST; dsDNA, one strand shown
# T2 sequence: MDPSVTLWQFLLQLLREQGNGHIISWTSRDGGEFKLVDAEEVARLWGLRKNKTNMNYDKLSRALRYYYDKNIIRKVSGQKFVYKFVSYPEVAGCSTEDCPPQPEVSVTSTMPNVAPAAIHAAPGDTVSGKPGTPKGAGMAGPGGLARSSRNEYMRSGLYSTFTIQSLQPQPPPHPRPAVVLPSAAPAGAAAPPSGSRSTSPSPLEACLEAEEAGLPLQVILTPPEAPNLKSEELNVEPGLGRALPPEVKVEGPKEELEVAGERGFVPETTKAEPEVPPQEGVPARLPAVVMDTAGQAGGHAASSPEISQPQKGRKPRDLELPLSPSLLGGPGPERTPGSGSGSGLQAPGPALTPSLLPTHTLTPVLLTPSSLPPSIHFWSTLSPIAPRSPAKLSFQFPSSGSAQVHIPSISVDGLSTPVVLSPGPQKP
# Summary of the method: as §1
# GABPA = molecular target: T3, GABPA (Homo sapiens, UniProt Q06546 1-454); conditions: protein: recombinant; tags: N-terminal GST; dsDNA, one strand shown
# T3 sequence: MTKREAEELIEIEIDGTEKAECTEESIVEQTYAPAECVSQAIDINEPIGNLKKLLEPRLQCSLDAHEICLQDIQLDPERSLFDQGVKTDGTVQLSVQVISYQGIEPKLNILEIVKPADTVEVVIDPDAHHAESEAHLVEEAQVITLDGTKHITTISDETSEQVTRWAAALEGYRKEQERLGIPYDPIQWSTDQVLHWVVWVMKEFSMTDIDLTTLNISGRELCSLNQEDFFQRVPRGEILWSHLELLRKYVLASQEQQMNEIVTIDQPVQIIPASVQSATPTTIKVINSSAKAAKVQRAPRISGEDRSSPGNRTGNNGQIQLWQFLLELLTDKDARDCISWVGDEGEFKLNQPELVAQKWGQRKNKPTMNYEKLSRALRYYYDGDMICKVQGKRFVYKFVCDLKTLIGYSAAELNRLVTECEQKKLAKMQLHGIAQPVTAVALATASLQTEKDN
# Summary of the method: as §1
# ERG = molecular target: T4, ERG (Homo sapiens, UniProt P11308 1-479); conditions: protein: recombinant; tags: N-terminal GST; dsDNA, one strand shown
# T4 sequence: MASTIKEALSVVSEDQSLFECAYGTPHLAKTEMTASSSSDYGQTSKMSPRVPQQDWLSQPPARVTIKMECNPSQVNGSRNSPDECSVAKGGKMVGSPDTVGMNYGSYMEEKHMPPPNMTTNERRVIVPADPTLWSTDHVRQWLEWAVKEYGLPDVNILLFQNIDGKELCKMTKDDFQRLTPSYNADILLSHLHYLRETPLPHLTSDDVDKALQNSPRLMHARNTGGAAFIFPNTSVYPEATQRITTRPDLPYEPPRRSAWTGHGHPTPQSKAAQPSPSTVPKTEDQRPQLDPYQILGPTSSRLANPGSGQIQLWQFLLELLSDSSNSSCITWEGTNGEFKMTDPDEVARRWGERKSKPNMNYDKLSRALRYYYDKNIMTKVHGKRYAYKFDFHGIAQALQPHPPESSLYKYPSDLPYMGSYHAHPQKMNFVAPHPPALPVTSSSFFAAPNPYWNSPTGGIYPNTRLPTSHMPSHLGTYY
# Summary of the method: as §1
# ELF1 = ELF1 (Homo sapiens, UniProt P32519 1-619); conditions: protein: recombinant; tags: N-terminal GST; dsDNA, one strand shown
# Summary of the method: as §1
# EHF = molecular target: T5, EHF (Homo sapiens, UniProt Q9NZC4 1-300); conditions: protein: recombinant; tags: N-terminal GST; dsDNA, one strand shown
# T5 sequence: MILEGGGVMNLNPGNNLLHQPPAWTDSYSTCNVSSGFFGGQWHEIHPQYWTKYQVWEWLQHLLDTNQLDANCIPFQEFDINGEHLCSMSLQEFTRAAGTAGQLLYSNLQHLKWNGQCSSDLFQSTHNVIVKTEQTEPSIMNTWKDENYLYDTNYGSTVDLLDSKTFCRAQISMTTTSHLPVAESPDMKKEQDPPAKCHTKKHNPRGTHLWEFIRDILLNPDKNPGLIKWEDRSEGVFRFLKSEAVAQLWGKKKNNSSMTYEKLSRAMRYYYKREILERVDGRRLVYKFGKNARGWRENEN
# Summary of the method: as §1
# SPI1 = SPI1 (Homo sapiens, UniProt P17947 1-270); conditions: protein: recombinant; tags: N-terminal GST; dsDNA, one strand shown
# Summary of the method: as §1
# SPIB = SPIB (Homo sapiens, UniProt Q01892 1-262); conditions: protein: recombinant; tags: N-terminal GST; dsDNA, one strand shown
# Summary of the method: as §1
# ELK3 = molecular target: T6, ELK3 (Homo sapiens, UniProt P41970 1-407); conditions: protein: recombinant; tags: N-terminal GST; dsDNA, one strand shown
# T6 sequence: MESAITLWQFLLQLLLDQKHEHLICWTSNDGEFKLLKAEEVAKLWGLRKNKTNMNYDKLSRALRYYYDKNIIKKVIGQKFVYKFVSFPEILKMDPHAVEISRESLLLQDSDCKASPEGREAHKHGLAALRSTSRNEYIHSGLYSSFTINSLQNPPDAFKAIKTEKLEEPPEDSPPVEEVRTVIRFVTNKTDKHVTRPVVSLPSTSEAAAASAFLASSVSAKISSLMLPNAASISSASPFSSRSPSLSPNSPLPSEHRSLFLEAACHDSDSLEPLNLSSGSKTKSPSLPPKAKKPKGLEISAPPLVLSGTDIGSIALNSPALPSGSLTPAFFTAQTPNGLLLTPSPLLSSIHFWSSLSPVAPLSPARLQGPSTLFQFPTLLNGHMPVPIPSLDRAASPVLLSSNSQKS
# Summary of the method: as §1
# FEV = molecular target: T7, FEV (Homo sapiens, UniProt Q99581 1-238); conditions: protein: recombinant; tags: N-terminal GST; dsDNA, one strand shown
# T7 sequence: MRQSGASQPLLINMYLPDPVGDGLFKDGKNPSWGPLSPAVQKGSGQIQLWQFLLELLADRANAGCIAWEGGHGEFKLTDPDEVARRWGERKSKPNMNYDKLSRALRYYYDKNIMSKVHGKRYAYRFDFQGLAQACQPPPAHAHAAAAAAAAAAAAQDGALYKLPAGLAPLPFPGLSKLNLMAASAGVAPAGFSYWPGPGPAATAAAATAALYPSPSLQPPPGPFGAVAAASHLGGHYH
# Summary of the method: as §1
# ETV5 = ETV5 (Homo sapiens, UniProt P41161 1-510); conditions: protein: recombinant; tags: N-terminal GST; dsDNA, one strand shown
# Summary of the method: as §1
# HSF1 = HSF1 (Homo sapiens, UniProt Q00613 1-529); conditions: protein: recombinant; tags: N-terminal GST; chain copies: 3; dsDNA, one strand shown
# Summary of the method: as §1
# SPIC = molecular target: T8, SPIC (Homo sapiens, UniProt Q8N5J4 1-248); conditions: protein: recombinant; tags: N-terminal GST; dsDNA, one strand shown
# T8 sequence: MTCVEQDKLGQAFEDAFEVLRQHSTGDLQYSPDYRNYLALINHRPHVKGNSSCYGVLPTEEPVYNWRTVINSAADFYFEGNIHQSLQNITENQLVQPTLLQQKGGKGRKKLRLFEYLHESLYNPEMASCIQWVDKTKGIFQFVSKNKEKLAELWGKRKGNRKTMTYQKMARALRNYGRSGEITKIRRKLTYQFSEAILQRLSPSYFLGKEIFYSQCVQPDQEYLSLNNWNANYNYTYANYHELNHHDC
# Summary of the method: as §1
# ELF4 = ELF4 (Homo sapiens, UniProt Q99607 1-663); conditions: protein: recombinant; tags: N-terminal GST; dsDNA, one strand shown
# Summary of the method: as §1
# ELK4 = molecular target: T9, ELK4 (Homo sapiens, UniProt P28324-2 1-405); conditions: protein: recombinant; tags: N-terminal GST; dsDNA, one strand shown
# T9 sequence: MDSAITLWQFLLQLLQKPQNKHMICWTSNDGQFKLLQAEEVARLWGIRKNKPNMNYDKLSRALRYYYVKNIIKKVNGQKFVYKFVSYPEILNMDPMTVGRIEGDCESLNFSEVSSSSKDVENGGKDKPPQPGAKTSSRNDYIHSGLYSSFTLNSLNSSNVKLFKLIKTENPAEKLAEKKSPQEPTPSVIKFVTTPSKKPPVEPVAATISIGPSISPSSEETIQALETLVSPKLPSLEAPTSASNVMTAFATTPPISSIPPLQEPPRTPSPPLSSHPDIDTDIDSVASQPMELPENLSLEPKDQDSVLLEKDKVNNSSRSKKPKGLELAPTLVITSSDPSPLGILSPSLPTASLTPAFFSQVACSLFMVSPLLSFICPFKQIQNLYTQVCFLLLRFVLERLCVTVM
# Summary of the method: as §1
# ETV2 = molecular target: T10, ETV2 (Homo sapiens, UniProt O00321 1-342); conditions: protein: recombinant; tags: N-terminal GST; dsDNA, one strand shown
# T10 sequence: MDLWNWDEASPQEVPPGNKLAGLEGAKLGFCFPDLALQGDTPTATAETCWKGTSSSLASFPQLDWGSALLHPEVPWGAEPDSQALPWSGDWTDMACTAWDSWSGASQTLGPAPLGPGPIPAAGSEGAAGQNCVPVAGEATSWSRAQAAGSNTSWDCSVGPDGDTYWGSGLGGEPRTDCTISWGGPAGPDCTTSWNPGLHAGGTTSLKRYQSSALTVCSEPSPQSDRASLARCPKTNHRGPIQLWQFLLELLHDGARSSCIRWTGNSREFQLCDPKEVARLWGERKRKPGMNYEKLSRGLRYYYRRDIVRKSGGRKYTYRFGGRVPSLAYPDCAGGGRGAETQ
# Summary of the method: as §1
# ELF3 = molecular target: T11, ELF3 (Homo sapiens, UniProt P78545 1-371); conditions: protein: recombinant; tags: N-terminal GST; dsDNA, one strand shown
# T11 sequence: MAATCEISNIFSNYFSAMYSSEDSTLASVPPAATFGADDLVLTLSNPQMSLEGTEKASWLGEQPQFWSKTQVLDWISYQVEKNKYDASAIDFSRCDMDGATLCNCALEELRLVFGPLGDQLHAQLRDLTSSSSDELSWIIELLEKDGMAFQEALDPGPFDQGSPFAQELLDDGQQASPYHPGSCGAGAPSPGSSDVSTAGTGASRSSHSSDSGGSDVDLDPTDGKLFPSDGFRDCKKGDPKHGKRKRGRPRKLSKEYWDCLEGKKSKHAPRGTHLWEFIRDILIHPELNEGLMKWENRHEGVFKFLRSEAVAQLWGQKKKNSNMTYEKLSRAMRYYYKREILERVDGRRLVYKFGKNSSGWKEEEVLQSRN
# Summary of the method: as §1
# CRX = CRX (Homo sapiens, UniProt O43186 1-299); conditions: protein: recombinant; tags: N-terminal GST; dsDNA, one strand shown
# Summary of the method: as §1
# ETV1 = ETV1 (Homo sapiens, UniProt P50549 1-477); conditions: protein: recombinant; tags: N-terminal GST; dsDNA, one strand shown
# Summary of the method: as §1
# CRX, sequence (O43186 whole entry): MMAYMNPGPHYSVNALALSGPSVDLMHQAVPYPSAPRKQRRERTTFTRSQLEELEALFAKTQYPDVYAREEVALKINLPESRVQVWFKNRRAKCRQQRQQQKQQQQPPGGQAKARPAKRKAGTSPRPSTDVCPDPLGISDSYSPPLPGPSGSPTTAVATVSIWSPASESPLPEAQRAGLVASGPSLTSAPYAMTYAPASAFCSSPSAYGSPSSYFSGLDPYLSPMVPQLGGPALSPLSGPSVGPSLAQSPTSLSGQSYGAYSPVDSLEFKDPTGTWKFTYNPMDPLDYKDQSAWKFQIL
# ELF1, sequence (P32519 whole entry): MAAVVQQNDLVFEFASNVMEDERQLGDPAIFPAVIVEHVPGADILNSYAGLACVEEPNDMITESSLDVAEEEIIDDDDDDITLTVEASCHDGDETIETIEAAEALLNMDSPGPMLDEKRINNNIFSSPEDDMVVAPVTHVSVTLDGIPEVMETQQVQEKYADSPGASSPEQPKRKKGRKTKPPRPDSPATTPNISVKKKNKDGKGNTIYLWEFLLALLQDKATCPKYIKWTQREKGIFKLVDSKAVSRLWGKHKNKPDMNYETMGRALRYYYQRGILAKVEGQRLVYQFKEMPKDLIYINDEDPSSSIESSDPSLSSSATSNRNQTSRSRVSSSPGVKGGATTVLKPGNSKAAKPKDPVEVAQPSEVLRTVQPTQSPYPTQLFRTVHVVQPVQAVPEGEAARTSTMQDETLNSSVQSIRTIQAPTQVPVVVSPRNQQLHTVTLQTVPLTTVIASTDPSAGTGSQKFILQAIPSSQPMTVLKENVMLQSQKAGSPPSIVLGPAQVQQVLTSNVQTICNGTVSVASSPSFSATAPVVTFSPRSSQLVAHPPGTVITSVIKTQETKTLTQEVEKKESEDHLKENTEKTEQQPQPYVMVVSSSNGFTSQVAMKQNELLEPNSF
# SPIB, sequence (Q01892 whole entry): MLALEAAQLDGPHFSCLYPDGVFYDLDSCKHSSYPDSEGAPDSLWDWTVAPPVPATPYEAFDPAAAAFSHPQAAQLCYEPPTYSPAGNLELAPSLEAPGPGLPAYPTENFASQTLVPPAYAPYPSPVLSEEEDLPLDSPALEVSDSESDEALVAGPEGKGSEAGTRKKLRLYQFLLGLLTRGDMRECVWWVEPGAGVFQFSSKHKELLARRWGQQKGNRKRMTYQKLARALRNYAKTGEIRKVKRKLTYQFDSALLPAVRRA
# ETV1, sequence (P50549 whole entry): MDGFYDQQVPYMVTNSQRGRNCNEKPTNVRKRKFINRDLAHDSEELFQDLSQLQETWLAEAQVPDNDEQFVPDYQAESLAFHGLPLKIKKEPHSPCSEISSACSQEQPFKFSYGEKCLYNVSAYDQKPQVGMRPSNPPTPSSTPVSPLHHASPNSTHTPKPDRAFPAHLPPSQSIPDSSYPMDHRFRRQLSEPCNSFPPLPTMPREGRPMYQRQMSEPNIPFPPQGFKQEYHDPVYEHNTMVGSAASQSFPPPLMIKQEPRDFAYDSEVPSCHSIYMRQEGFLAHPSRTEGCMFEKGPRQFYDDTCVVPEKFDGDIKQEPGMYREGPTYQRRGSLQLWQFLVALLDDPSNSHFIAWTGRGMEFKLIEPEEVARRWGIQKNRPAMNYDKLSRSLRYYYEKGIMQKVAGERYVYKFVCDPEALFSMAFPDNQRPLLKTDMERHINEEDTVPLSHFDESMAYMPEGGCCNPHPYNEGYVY
# ELF4, sequence (Q99607 whole entry): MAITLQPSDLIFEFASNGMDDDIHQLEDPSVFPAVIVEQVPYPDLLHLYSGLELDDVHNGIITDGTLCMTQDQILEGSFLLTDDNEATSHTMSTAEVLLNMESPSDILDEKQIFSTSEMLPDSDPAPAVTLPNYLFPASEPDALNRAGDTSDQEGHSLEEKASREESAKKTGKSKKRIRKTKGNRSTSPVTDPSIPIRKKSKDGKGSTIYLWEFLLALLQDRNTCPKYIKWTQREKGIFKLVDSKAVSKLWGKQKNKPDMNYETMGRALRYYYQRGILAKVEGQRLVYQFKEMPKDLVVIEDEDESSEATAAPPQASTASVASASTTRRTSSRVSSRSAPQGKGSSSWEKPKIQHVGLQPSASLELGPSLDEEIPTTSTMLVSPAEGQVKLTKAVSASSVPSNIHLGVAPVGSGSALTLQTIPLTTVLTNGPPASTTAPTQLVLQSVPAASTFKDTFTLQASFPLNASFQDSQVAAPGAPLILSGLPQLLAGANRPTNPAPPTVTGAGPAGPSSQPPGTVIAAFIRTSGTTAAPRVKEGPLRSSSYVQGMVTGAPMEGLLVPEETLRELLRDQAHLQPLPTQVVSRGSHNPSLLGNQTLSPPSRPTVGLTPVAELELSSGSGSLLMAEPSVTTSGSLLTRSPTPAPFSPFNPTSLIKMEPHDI
# ETV5, sequence (P41161 whole entry): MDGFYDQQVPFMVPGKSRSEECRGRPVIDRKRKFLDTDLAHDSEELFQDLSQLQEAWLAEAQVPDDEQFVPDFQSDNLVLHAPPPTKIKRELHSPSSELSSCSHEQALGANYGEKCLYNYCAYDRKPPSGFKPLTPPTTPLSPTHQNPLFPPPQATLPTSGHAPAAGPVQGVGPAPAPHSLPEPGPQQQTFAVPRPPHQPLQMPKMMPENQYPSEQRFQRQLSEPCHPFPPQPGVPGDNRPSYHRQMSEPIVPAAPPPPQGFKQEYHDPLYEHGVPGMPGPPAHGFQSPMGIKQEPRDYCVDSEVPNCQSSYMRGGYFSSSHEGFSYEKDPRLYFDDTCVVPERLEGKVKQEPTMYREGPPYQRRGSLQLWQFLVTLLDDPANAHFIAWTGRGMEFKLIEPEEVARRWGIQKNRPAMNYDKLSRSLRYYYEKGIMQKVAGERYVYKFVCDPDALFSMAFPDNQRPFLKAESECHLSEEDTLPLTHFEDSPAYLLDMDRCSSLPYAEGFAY
# HSF1, sequence (Q00613 whole entry): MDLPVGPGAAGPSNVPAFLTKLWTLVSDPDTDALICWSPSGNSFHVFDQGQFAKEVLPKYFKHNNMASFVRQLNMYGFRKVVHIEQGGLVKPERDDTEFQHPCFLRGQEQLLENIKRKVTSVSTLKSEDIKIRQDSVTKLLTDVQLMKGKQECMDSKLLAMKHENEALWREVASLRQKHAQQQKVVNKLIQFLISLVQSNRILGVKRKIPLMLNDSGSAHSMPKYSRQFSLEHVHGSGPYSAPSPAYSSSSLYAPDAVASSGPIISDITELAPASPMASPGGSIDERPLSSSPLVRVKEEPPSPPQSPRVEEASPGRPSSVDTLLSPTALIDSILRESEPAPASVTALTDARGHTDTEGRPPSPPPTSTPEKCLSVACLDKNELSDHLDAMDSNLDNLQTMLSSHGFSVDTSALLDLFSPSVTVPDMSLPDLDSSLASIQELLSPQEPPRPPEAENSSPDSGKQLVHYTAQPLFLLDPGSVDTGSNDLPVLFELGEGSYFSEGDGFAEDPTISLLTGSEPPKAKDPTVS
sequence,measurement,setting,value
GATATA,binding signal,FLI1,"1.12 fold enrichment (6-mer frequency, TF over GST control)"
same,binding signal,ELK1,"1.06 fold enrichment (6-mer frequency, TF over GST control)"
same,binding signal,GABPA,"1.15 fold enrichment (6-mer frequency, TF over GST control)"
same,binding signal,ERG,"1.13 fold enrichment (6-mer frequency, TF over GST control)"
same,binding signal,ELF1,"1.09 fold enrichment (6-mer frequency, TF over GST control)"
same,binding signal,EHF,"1.18 fold enrichment (6-mer frequency, TF over GST control)"
same,binding signal,SPI1,"1.09 fold enrichment (6-mer frequency, TF over GST control)"
same,binding signal,SPIB,"1.06 fold enrichment (6-mer frequency, TF over GST control)"
same,binding signal,ELK3,"1.17 fold enrichment (6-mer frequency, TF over GST control)"
same,binding signal,FEV,"1.08 fold enrichment (6-mer frequency, TF over GST control)"
same,binding signal,ETV5,"1.13 fold enrichment (6-mer frequency, TF over GST control)"
same,binding signal,HSF1,"1.09 fold enrichment (6-mer frequency, TF over GST control)"
same,binding signal,SPIC,"1.13 fold enrichment (6-mer frequency, TF over GST control)"
same,binding signal,ELF4,"1.06 fold enrichment (6-mer frequency, TF over GST control)"
same,binding signal,ELK4,"1.18 fold enrichment (6-mer frequency, TF over GST control)"
same,binding signal,ETV2,"1.19 fold enrichment (6-mer frequency, TF over GST control)"
same,binding signal,ELF3,"1.33 fold enrichment (6-mer frequency, TF over GST control)"
same,binding signal,CRX,"1.19 fold enrichment (6-mer frequency, TF over GST control)"
same,binding signal,ETV1,"1.08 fold enrichment (6-mer frequency, TF over GST control)"
